This passage reports inhibition results from PubChem BioAssay AID1210 (NMMLSC, 2008).

The source made the active and inactive calls.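 How the source made its calls: active means blocks over 70% of labeled estradiol binding at 10 µM, or over a set limit at 100 nM; inactive means the rest.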

The assay deals with Estrogen receptor beta (Homo sapiens) (UniProt Q92731). Kind of assay: displacement of fluorescent estrogen from ERbeta – cell-based, Cos7 ERbeta-GFP, flow cytometry, primary screen (AID 1210).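 Further: 0% = DMSO vehicle wells and 100% = complete loss of labeled estradiol signal.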 The conditions noted are these: fluorescent estrogen binding, stronger effect = higher value. For orientation: A flow cytometer gives signals particle by particle.
Estrogen receptor beta (Homo sapiens), sequence (Q92731 whole entry, looked up): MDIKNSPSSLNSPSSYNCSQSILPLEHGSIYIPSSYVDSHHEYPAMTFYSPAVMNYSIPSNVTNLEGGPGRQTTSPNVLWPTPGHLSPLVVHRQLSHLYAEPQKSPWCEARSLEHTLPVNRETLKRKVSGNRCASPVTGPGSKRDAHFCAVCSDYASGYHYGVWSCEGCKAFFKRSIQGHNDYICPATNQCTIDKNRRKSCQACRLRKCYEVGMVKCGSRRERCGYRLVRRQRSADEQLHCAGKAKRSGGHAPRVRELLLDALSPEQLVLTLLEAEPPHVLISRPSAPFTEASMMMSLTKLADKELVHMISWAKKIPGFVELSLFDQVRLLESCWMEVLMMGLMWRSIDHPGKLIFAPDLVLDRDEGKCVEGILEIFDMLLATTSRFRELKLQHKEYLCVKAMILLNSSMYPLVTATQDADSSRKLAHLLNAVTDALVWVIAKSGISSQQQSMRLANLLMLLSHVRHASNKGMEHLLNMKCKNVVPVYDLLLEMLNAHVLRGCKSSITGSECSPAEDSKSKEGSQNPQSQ
Where [1] appears, read: ligand binding inhibition, at 0.1 µM.

For orientation: inhibition means the change of the read-out against control, counted positive when it falls. As to `COc1cccc(C(=O)NC2CCN(C(=O)N3c4ccccc4Sc4ccccc43)CC2)c1`, the inhibition was 43% (inactive) (at 10 µM) and 17% under setting [1].

Take `CSc1ccc(S(=O)(=O)Nc2cccc(F)c2)cc1`: the inhibition runs as follows: (at 10 µM) 21% (active); under setting [1], 75%.

For `CC1=C(SCCC#N)S/C(=C2\SC(C)=C(SCCC#N)S2)S1`, the inhibition by setting is: (at 10 µM) 49% (inactive); under setting [1], 11%.

Take `O=C(Nc1sc2c(c1C(=O)O)CCC2)c1ccccc1`: the inhibition by setting is: (at 10 µM) 46% (inactive); under setting [1], 35%.

For the compound `FC(F)(F)c1ccc2c(c1)C1C=CCC1C(c1ccncc1)N2` (stereo not drawn), the inhibition was 0% (inactive) (at 10 µM) and 51% under setting [1].

For the compound `O=C1C2C3C=CC(C3)C2C(=O)N1c1cccc2cccnc12` (stereo not drawn), the inhibition runs as follows: (at 10 µM) 55% (inactive); under setting [1], 51%.

Turning to `O=C(CSc1nc2c(cnn2-c2ccccc2)c(=O)[nH]1)c1ccc(Cl)cc1`, the inhibition is, setting by setting: (at 10 µM) 39% (inactive); under setting [1], 34%.

With `O=C(Nc1ccc(N2CCCC2)cc1)C(c1ccccc1)c1ccccc1`, the inhibition (at 10 µM) is 69% (inactive) and the inhibition under setting [1] was 19%.

`Nc1ccc2nc(CN3CCOCC3)[nH]c2c1`: the inhibition is, setting by setting: (at 10 µM) 6% (inactive); under setting [1], 47%.

As to `Cc1ccc2[nH]c(=O)c(C3C(C#N)=C(N)Oc4c3ccc3cccnc43)cc2c1` (stereo not drawn), the inhibition by setting is: (at 10 µM) 44% (inactive); under setting [1], 24%.

For the compound `COc1cccc(-n2nnnc2SCC(=O)Nc2ccc(C(C)=O)cc2)c1`, the inhibition was 61% (inactive) (at 10 µM) and 51% under setting [1].

As for `Cc1nn(-c2ccc(Cl)cc2)c2sc(C(=O)N3CCN(c4ccccn4)CC3)cc12`, the inhibition by setting is: (at 10 µM) 50% (inactive); under setting [1], 40%.

Turning to `COc1ccc(C2Nc3ccccc3C(=O)N2c2ccccc2)cc1COc1ccccn1` (stereo not drawn), the inhibition (at 10 µM) is 18% (inactive) and the inhibition under setting [1] is 17%.

With `Nc1ccc2oc(-c3ccc4nc[nH]c4c3)nc2c1`, the inhibition runs as follows: (at 10 µM) 62% (inactive); under setting [1], 2%.

With `O=S(=O)(/N=C(/Sc1ccccc1)c1ccccc1)c1ccccc1`, the inhibition by setting is: (at 10 µM) 32% (inactive); under setting [1], 20%.

Turning to `CCC(=O)Oc1ccc(/C(CC)=C(\CC)c2ccc(OC(=O)CC)cc2)cc1`, the inhibition by setting is: (at 10 µM) 68% (active); under setting [1], 80%.

As to `CN(C)C(=O)c1ccc2c(c1)C1C3CCC(C3)C1C(c1ccccc1)N2` (stereo not drawn), the inhibition runs as follows: (at 10 µM) 0% (inactive); under setting [1], 51%.

`CCOC(=O)c1cc2c(c(CSc3nc4ccccc4c(=O)n3Cc3ccco3)c1)OCOC2`: the inhibition is, setting by setting: (at 10 µM) 67% (inactive); under setting [1], 4%.

Take `COC(=O)c1c(-c2ccncc2)csc1NC(=O)c1ccoc1C`: the inhibition is 52% (inactive) (at 10 µM) and 1% under setting [1].

For `N=C1C(c2nc3ccccc3[nH]2)=C(O)CN1c1ccc(CC(=O)O)cc1`, the inhibition (at 10 µM) is 26% (inactive) and the inhibition under setting [1] was determined as 21%.

Turning to `COc1ccccc1-c1nnc2sc(-c3cnccn3)nn12`, the inhibition is, setting by setting: (at 10 µM) 40% (inactive); under setting [1], 17%.

For `Cc1ccc(C)n1-c1sccc1C(=O)O`, the inhibition was 18% (inactive) (at 10 µM) and 26% under setting [1].

On to `CN(CC(=O)NC(=O)NCc1ccco1)Cc1nc2ccccc2c(=O)[nH]1`, for which the inhibition is 14% (inactive) (at 10 µM) and 53% under setting [1].

Regarding `Cc1c(C(=O)OCc2ccccc2)[nH]c2c1C(=O)CC(c1ccco1)C2` (stereo not drawn), the inhibition by setting is: (at 10 µM) 45% (inactive); under setting [1], 17%.

For `COc1nc(-c2ccc(Cl)cc2)ccc1-c1noc(-c2ccco2)n1`, the inhibition is 72% (active) (at 10 µM) and 56% under setting [1].

In the case of `CC1CC(C(F)(F)C(F)(F)F)n2nc(C(=O)O)cc2N1` (stereo not drawn), the inhibition was 58% (inactive) (at 10 µM) and 27% under setting [1].

In the case of `NC(=O)c1c(NC(=O)c2cc3ccccc3o2)sc2c1CCC2`, the inhibition by setting is: (at 10 µM) 18% (inactive); under setting [1], 54%.

On to `Cc1noc(C)c1COc1ccc(C(=O)OCC(=O)N2c3ccccc3NC(=O)C2(C)C)cc1`, for which the inhibition by setting is: (at 10 µM) 42% (inactive); under setting [1], 30%.

Take `O=C(O)C1OC(Oc2c(-c3ccc(O)c(O)c3)oc3cc(O)cc(O)c3c2=O)C(O)C(O)C1O` (stereo not drawn): the inhibition (at 10 µM) is 55% (inactive) and the inhibition under setting [1] worked out at 2%.

For the compound `COc1cccc(-c2[nH]nc3c2C(c2ccoc2)C(C#N)=C(N)O3)c1` (stereo not drawn), the inhibition runs as follows: (at 10 µM) 54% (inactive); under setting [1], 29%.

As for `COCCNC(=O)c1c(N)n(/N=C/c2cccs2)c2nc3ccccc3nc12`, the inhibition is, setting by setting: (at 10 µM) 29% (inactive); under setting [1], 32%.

With `Nc1ccc2nc(-c3cccnc3)[nH]c2c1`, the inhibition is, setting by setting: (at 10 µM) 50% (inactive); under setting [1], 20%.

As to `CCSc1nnc(NC(=O)C2Cc3ccccc3CN2C(=O)c2ccco2)s1` (stereo not drawn), the inhibition by setting is: (at 10 µM) 45% (inactive); under setting [1], 34%.

With `Oc1ccc(-c2nc3ccc4ccccc4c3c3c2CCC3)cc1O`, the inhibition is 71% (active) (at 10 µM) and 47% under setting [1].
